From publication PMC4552634, “A New Set of Chemical Starting Points with Plasmodium falciparum Transmission-Blocking Potential for Antimalarial Drug Discovery” (PLoS ONE, 2015)
The whole screen tested about 13,000 compounds, of which about 3,200 (25%) showed an effect of 50% or more. The list shows a part of the results.

What follows are compounds tested on P. falciparum stage V gametocytes. Conditions: 48 h, 5 µM; inhibitor.
Set-up: BacTiter-Glo ATP luminescence viability of purified stage V gametocytes in 384-well plates, per cent inhibition versus DMSO
With `CN(C)CC1CCCN1Cc1ccccc1-c1cnn(C)c(=O)c1Oc1ccccc1F` (centres unmarked) [TCMDC-135099] the “% Inhibition” value was 9.933%. In the case of `Cc1cccc(/C=C/C(=O)NC2CCC(N3CCC(c4ccccc4C)CC3)CC2)c1` (centres unmarked) [TCMDC-133528], the “% Inhibition” value is reported as -62.92%. `CC(C)(C)c1ccc(O)c(CNC2CCCCC2)c1` [TCMDC-125856] was tested, and the “% Inhibition” value was 17.68%. `CCc1c(CCNCCCC(C)CCNCCc2ccc(OC)c(OC)c2CC)ccc(OC)c1OC` (stereo not drawn) [TCMDC-132065] was tested, and the “% Inhibition” value was 107.6%. For `CCc1ccc(C2CCN(CCCCNC(=O)c3ccc(-c4ccc(C(F)(F)F)cc4)cc3)CC2)c(OCCO)c1` [TCMDC-138761], the “% Inhibition” value was 105.9%. In the case of `O=C(NCc1cccc(F)c1)Nc1ccc(-c2cccc(-c3nc4ccc(F)cc4[nH]3)c2)cc1` [TCMDC-133296], the “% Inhibition” value is reported as 0.06231%. In the case of `O=C(Cn1c(SCc2cccc(F)c2F)cc(=O)c2ccccc21)N(Cc1ccc(-c2ccc(C(F)(F)F)cc2)cc1)C1CCN(CCO)CC1` [TCMDC-141705], the “% Inhibition” value is reported as 107.3%. `CN1CCCCC1CCc1cc(C(=O)Nc2ccc(-c3ccc(O)cc3)cc2)ccc1O` (centres unmarked) [TCMDC-132103] was tested, and the “% Inhibition” value was -69.36%. For `CN(CCN)Cc1cccc(-c2ccc(-c3nc4cc(C(F)(F)F)ccc4[nH]3)s2)c1.O=C(O)C(F)(F)F` [TCMDC-132820], the “% Inhibition” value was 44.42%. `CC1(C)NC(N)=NC(=N)N1OCc1ccc2ccccc2c1CON1C(=N)N=C(N)NC1(C)C` [TCMDC-131631] was tested, and the “% Inhibition” value was -34.98%. For `N#CC(CC(=O)c1ccc(Cl)cc1)c1cccc(F)c1` (centres unmarked) [TCMDC-123760], the “% Inhibition” value was 17.52%. For `OC[C@H]1CCCN1CC#Cc1cc2c(Nc3ccc(OCc4cccc(F)c4)c(Cl)c3)ncnc2s1` [TCMDC-138787], the “% Inhibition” value was -22.43%. In the case of `COc1cc(C(=O)NC2CC(C)(C)N(C)C(C)(C)C2)ccc1-c1cc2cc(Cl)c(Cl)cc2[nH]1` [TCMDC-139227], the “% Inhibition” value is reported as 47.65%. `CC(C)N1CCN(c2ccc(OCCCN3CCN(c4cccc(Cl)c4Cl)CC3)c(C(F)(F)F)c2)CC1` [TCMDC-136647] was tested, and the “% Inhibition” value was -2.358%. `COc1ccc(-c2cc(-c3nc4ccc(C(=O)N5CCOCC5)cc4[nH]3)c(=O)n(C)c2)cc1OC` [TCMDC-135055] was tested, and the “% Inhibition” value was 52.78%. In the case of `Cl.Nc1ccnc2ccc(OCCCCCCc3ccccc3)cc12` [TCMDC-139072], the “% Inhibition” value is reported as -2.454%. `O=C(/C=C/c1ccc(Cl)c(Cl)c1)NCCCCCN1CCC(C(=O)Nc2ccc(Cl)c(Cl)c2)CC1` [TCMDC-136124] was tested, and the “% Inhibition” value was 40.37%. For `CN1CCC(NCc2ccc(-c3cccc(-c4nc5ccccc5[nH]4)c3)cc2)CC1` [TCMDC-132551], the “% Inhibition” value was 85.21%. With `COC1CCC(C(=O)Nc2ccc(-c3cccc(-c4nc5c(C)cccc5[nH]4)c3)cc2)CC1` (centres unmarked) [TCMDC-136859] the “% Inhibition” value was -20.23%. In the case of `CN(C)CC(=O)Nc1ccc(Nc2nccc(NCC(O)c3ccccc3)n2)cc1` (stereo not drawn) [TCMDC-136466], the “% Inhibition” value is reported as -80.24%. With `COc1cc2ncnc(Nc3ccc(OC(F)(F)c4ccccc4)cc3)c2cc1OC` [TCMDC-131925] the “% Inhibition” value was 12%. For `CC1(C)N=C(N)NC(NOCC=Cc2ccccc2)=N1` [TCMDC-131690], the “% Inhibition” value was -2.035%. `O=C(Nc1cccc(CN2CCCN(CC3CC3)CC2)c1)c1ccc(-c2ccccc2)cc1` [TCMDC-141846] was tested, and the “% Inhibition” value was -26.45%. `Cc1cc2nc(-c3ccc(C(=O)NCc4cccc(F)c4)cc3)[nH]c2cc1C` [TCMDC-140432] was tested, and the “% Inhibition” value was -28.29%. With `O=C(Nc1cccc(CN2CCCN(Cc3ccccc3)CC2)c1)c1ccc(-c2ccccc2)cc1` [TCMDC-134589] the “% Inhibition” value was -25.71%. In the case of `N#Cc1ccc(CN2CCC(NC(=O)c3ccc(-c4nnc(-c5cccc6ccccc56)o4)cc3)CC2)cc1` [TCMDC-136131], the “% Inhibition” value is reported as 6.646%. With `CC(=O)Nc1ncc(C(=O)Nc2cccc(-c3ccc(-c4nc5ccccc5[nH]4)cc3)c2)s1` [TCMDC-136917] the “% Inhibition” value was 7.51%. With `CSc1nccc(-c2ccc3ccnc(N)c3c2)n1` [TCMDC-136641] the “% Inhibition” value was 63.58%. With `COc1ccc2nccc([C@@H](O)CN3CCC(NC(=O)c4ccc5cc[nH]c5c4)CC3)c2c1` [TCMDC-140743] the “% Inhibition” value was -6.563%. For `CCc1cn2c3c(cc(C(=O)N[C@@H](Cc4ccccc4)[C@H](O)CNCc4cccc(C)c4)cc13)N(C)S(=O)(=O)CC2` [TCMDC-135923], the “% Inhibition” value was 15.33%. In the case of `COc1nc2c(CCN3CC[C@H](NCc4ccc5c(c4)NC(=O)CO5)[C@H](O)C3)c(Cl)cnc2cc1F` [TCMDC-135805], the “% Inhibition” value is reported as -8.55%. `Fc1ccc2[nH]c(-c3ccccc3)nc2c1CN1CCC(N2CCCC2)CC1` [TCMDC-136310] was tested, and the “% Inhibition” value was 4.53%. In the case of `COc1ccc2nccc([C@@H](O)CN3CCC(c4cc(-c5ccc(Cl)cc5)n[nH]4)CC3)c2n1` [TCMDC-141436], the “% Inhibition” value is reported as 81.16%. With `CCCCCc1ccc(N2C(N)=NC(N)=NC2(C)C)cc1` [TCMDC-137709] the “% Inhibition” value was 8.731%. `O=[N+]([O-])c1cc(/C=N/Nc2nc3nonc3nc2Nc2ccc(F)cc2)c(Cl)cc1Cl` [TCMDC-124221] was tested, and the “% Inhibition” value was -26.03%. With `Cc1cc(C(F)(F)F)cc(-n2ncc(-c3ccc(C(=O)NCc4ccccc4N)cc3)c2N)n1` [TCMDC-136658] the “% Inhibition” value was -13.23%. With `Cc1cccc2nc(-c3ccc(-c4cccc(CN5CC(C)OC(C)C5)c4)s3)[nH]c12.O=C(O)C(F)(F)F` (centres unmarked) [TCMDC-133832] the “% Inhibition” value was -9.101%. `O=C(C=Cc1ccccc1)Nc1ccc(C#CC=Cc2ccc(NC(=O)C=Cc3ccccc3)cc2)cc1` [TCMDC-125718] was tested, and the “% Inhibition” value was -11.21%. For `CS(=O)(=O)CCN(CCS(C)(=O)=O)Cc1ccc(-c2ccc3ncnc(Nc4ccc(OCc5cccc(F)c5)c(Cl)c4)c3c2)o1` [TCMDC-138624], the “% Inhibition” value was 0.5882%. In the case of `CC(C)(C)C(=O)Nc1ccc(C(=O)Nc2cccc(-c3nc4ccccc4[nH]3)c2)cc1` [TCMDC-123720], the “% Inhibition” value is reported as -0.3051%. In the case of `CC(C)(C)C(=O)N1CCN(c2ccc([N+](=O)[O-])c(NC3CC3)c2)CC1` [TCMDC-123687], the “% Inhibition” value is reported as 84.84%. In the case of `CN(C)c1ccc(-c2csc(C(=O)NCC3CCN(CCC(C)(C)C)C3)c2)cc1` (centres unmarked) [TCMDC-134427], the “% Inhibition” value is reported as 60.6%. With `CCCCCCn1c(Sc2ccc(C#N)c([N+](=O)[O-])c2)nnc1-c1cc(OC)cc(OC)c1` [TCMDC-135589] the “% Inhibition” value was 37.66%. `Cc1ccc2[nH]c(-c3ccc(/C=C/C(=O)NC4CCN(Cc5ccccc5)CC4)cc3)nc2c1C` [TCMDC-140451] was tested, and the “% Inhibition” value was -45.16%. With `CCOC(=O)c1c(C)noc1Nc1ccc(OC)cc1` [TCMDC-131521] the “% Inhibition” value was -6.953%. For `COCCNCc1ccc(-c2ccc(CN(C(=O)NC3CCCCC3)C3CCN(Cc4ccccc4)CC3)cc2)cc1` [TCMDC-140637], the “% Inhibition” value was 95.07%. In the case of `N#Cc1ccc(NC(=O)NC2CCN(CCCCCNC(=O)/C=C/c3ccc(Cl)c(Cl)c3)CC2)cc1` [TCMDC-135705], the “% Inhibition” value is reported as -23.68%. With `Brc1cccc(Nc2nccc(Nc3ccc(Oc4ccccc4)cc3)n2)c1` [TCMDC-138559] the “% Inhibition” value was 9.5%. In the case of `O=S(=O)(NC1CCN(c2ccnc3ccccc23)C1)c1ccc(OC(F)(F)F)cc1` (centres unmarked) [TCMDC-133581], the “% Inhibition” value is reported as 2.209%. For `CNC(=O)c1cc(NCCCNCc2ccc(Cl)c(C(F)(F)F)c2)nc2ccccc12` [TCMDC-141082], the “% Inhibition” value was 72.56%. For `CCOc1ccc(-c2nonc2NC(=O)c2ccc(OC)cc2)cc1OCC` [TCMDC-125208], the “% Inhibition” value was 49.87%. For `O=[N+]([O-])c1ccc(C2=NN(S(=O)(=O)c3c(Cl)cc(Cl)cc3Cl)CCCC2)cc1` [TCMDC-135423], the “% Inhibition” value was -33.18%. `CS(=O)(=O)CCNCc1nc(-c2ccc3c(Nc4ccc(F)c(O)c4)ccnc3c2)cs1` [TCMDC-138437] was tested, and the “% Inhibition” value was -66.48%. With `O=C(Nc1ccc2c(c1)CCCN2S(=O)(=O)c1cccs1)c1cc([N+](=O)[O-])ccc1Cl` [TCMDC-125153] the “% Inhibition” value was 96.55%. For `O=C(C=Cc1ccc(Cl)c(Cl)c1)NCCCCCN1CCC(CCNS(=O)(=O)c2ccc(F)cc2)CC1` [TCMDC-139585], the “% Inhibition” value was 78.1%. For `COc1ccc(CN2CCC(NCc3ccc(C(F)(F)F)cc3)CC2)cc1` [TCMDC-141653], the “% Inhibition” value was 11.64%. In the case of `Clc1cc(Nc2ncnc3sc(C#C[C@H]4CCCN4)cc23)ccc1OCc1cccnc1Cl` [TCMDC-134849], the “% Inhibition” value is reported as 8.343%. For `CC(C)NCc1cccc(-c2ccc(NS(=O)(=O)c3cccc4cccnc34)cc2)c1` [TCMDC-136480], the “% Inhibition” value was 43.51%. With `COc1cccc(NC(=O)[C@H](C)n2c(=O)[nH]c3ccccc3c2=O)c1` [TCMDC-124998] the “% Inhibition” value was 68.49%. With `NC(=O)c1cccc(Nc2nccc(Nc3ccc(Oc4ccc5ccccc5c4)cc3)n2)c1` [TCMDC-138600] the “% Inhibition” value was -22.11%. In the case of `COc1cc(Cc2cnc(N)nc2N)cc(OCc2cccc(C(=O)O)c2)c1OC` [TCMDC-137888], the “% Inhibition” value is reported as -0.7108%. `N#Cc1ccc(N(CC(=O)NCCc2ccccc2)CC2CC2)c2ccccc12` [TCMDC-135574] was tested, and the “% Inhibition” value was -1.825%. With `CN1CCC(NCCS(=O)(=O)c2cccc(Nc3ccc(-c4cccc(F)c4)cn3)c2)CC1` [TCMDC-134370] the “% Inhibition” value was 8.325%. In the case of `Cc1cc(-c2ccc(CNCc3ccsc3)cc2)ccc1S(=O)(=O)NCCN1CCCC1` [TCMDC-132292], the “% Inhibition” value is reported as 94.64%. In the case of `O=C(/C=C/c1ccsc1)N1CCC(CCN2CCC(c3c[nH]c4ccccc34)CC2)CC1` [TCMDC-140263], the “% Inhibition” value is reported as 102.1%. For `COc1cc2nc(NCc3nc4ccccc4[nH]3)nc(N)c2cc1OC.Cl` [TCMDC-131892], the “% Inhibition” value was 36.75%. In the case of `CC(C)C[C@H](NC(=O)c1ccc(OCCN2CCOCC2)cc1)C(=O)N[C@H](/C=N/N1CCN(C)C1=O)CCc1ccccc1` [TCMDC-136154], the “% Inhibition” value is reported as 6.527%. With `COc1cc(OC)cc(C(=O)Nc2cccc(-c3cn4ccc(C)cc4n3)c2)c1` [TCMDC-124622] the “% Inhibition” value was 4%. For `CN(C)CCCN1C(=O)c2[nH]nc(-c3ccc(Cl)cc3O)c2C1c1ccc(Cl)cc1` (centres unmarked) [TCMDC-124910], the “% Inhibition” value was -62.01%. With `CC(C)[C@H](NC(=O)NC1CCC(CCN2C3CCC2CC(OC(=O)C(CO)c2ccccc2)C3)CC1)C(O)(c1ccccc1)c1ccccc1` (some centres unmarked) [TCMDC-136457] the “% Inhibition” value was -19.47%. `Cc1ccnc(NC(c2cccc(OCc3ccccc3)c2)c2ccc3cccnc3c2O)c1` (stereo not drawn) [TCMDC-125558] was tested, and the “% Inhibition” value was 93.78%.
